# Experimental data from ChEMBL document CHEMBL3988442, “University of Dundee, Small-Polar-MMV Screening Library” (2021).
# Among all 38,000 compounds or so, about 1,200 (3.2%) showed an effect of 50% or more. The median lay at about -58%. The full list was thinned out, with strong results kept by preference.
# System: Plasmodium falciparum
# Assay: Calibr Malaria Delayed Death Assay SOP
# Assay type: functional, organism-based
# Design: scale not given: in the data most compounds retested in dose-response had high values
# Details: concentration 4.99e-06 (unit not given; other assays of the set use mol/L)
row,Compound,Percent Effect [%]
1,CC(C)(C(=O)NCC1CCN(Cc2ncc[nH]2)C1)c1ccccc1 (stereo unspecified),-18.61
2,COCC(=O)NC1CC2(CCN(CCF)CC2)Oc2ccccc21.O=C(O)C(F)(F)F (stereo unspecified),-129.2
3,COCCN1C[C@@H]2[C@@H](OC)CCN(Cc3ccncc3)[C@@H]2C1.O=C(O)C(F)(F)F.O=C(O)C(F)(F)F.O=C(O)C(F)(F)F,24.39
4,Cn1nc(C(=O)NC2(c3ccc(Cl)cc3)CCCC2)ccc1=O,37.39
5,CCn1nc(C)c2nc(C)nc(NC3CCCC3)c21,-48.65
6,Cc1ccc(CN2CC[C@H]3[C@H](CC(Cn4cccn4)N3C)C2)s1.O=C(O)C(F)(F)F.O=C(O)C(F)(F)F.O=C(O)C(F)(F)F (stereo partly specified),62.61
7,Clc1ccccc1C1(c2ccnc(-c3ncccn3)n2)CCNCC1,-58.98
8,O=C(O)C(F)(F)F.O=S(=O)(C1CC1)N1CCc2ncnc(N3CCCC3)c2CC1,-107.1
9,COc1ccc(CN2C[C@H]3CCC[C@@H](CN(C)C)[C@H]3C2)cn1.O=C(O)C(F)(F)F.O=C(O)C(F)(F)F,48.48
10,O=C(NCc1ccco1)[C@H]1CC[C@@H]2[C@@H](CCN2c2ncccn2)O1.O=C(O)C(F)(F)F,-5.9
11,CCN1CC2(CC1=O)CN(C(=O)c1ccco1)CCN(C(=O)C(C)C)C2 (stereo unspecified),-62.73
12,CN(C)CC(=O)N1CCC2(CCc3cc(-c4cccnc4)ccc32)CC1.O=C(O)C(F)(F)F.O=C(O)C(F)(F)F,79.5
13,CCC(NCc1ccccc1Cl)c1ccccc1OCC(=O)NC (stereo unspecified),73.2
14,CC(C)C(=O)N1CCc2c(CN(C)Cc3ccco3)cncc2C1.Cl.Cl,-39.92
15,CN1CCC(N(C)C[C@H]2CC[C@@H](Cc3ccc4occc4c3)O2)CC1,85.36
16,CCOc1ccccc1NC(=O)NCCc1ccoc1,-120.2
17,CCc1ccc2nc(C)cc(C(=O)NC[C@@H]3CCNC[C@H]3O)c2c1,-50.87
18,COC1CCCN(C2CCN(c3cccc(-c4csc(C)n4)c3)CC2)C1 (stereo unspecified),-26.41
19,COc1ccc(C[C@H]2CN(Cc3ccoc3)CC[C@@H]2OC)cc1.O=C(O)C(F)(F)F,63.43
20,Cc1nc2c(c(NC3CC3)n1)CCN(C(=O)CCc1cccnc1)CC2,-33.43
21,CS(=O)(=O)N1CC[C@H](c2nc3ccc(C(F)(F)F)cc3[nH]2)C1,-89.81
22,CO[C@H]1CCN(Cc2c(C)noc2C)[C@@H]2CN(Cc3cccnc3)C[C@H]12.O=C(O)C(F)(F)F.O=C(O)C(F)(F)F.O=C(O)C(F)(F)F,-19.09
23,O=C(c1ccccc1)N1CC[C@H]2C[C@H](c3nnc(C4CC4)o3)O[C@@H]2C1,-87.6
24,Fc1cccc(N2CCCC3(CN(Cc4ccccn4)CCO3)C2)c1.O=C(O)C(F)(F)F.O=C(O)C(F)(F)F.O=C(O)C(F)(F)F (stereo unspecified),-90.59

row,Compound,Percent Effect [%]
1,CCc1ccccc1OCCN1C[C@@H](NS(C)(=O)=O)[C@H](C(C)C)C1,45.03
2,CC(C)(C)C(=O)N1C[C@H](c2ccsc2)[C@H]2CN(Cc3cccs3)CC[C@H]21.Cl,27.72
3,COCCn1c2c(ccc1=O)CCN(C(=O)NC1CC1)CC2,-102.5
4,Cc1c(C)c(C)c2[nH]c(-c3cn(C4CCNCC4)nn3)nc2c1C,30.06
5,CN(Cc1cc2cc(F)ccc2[nH]1)C(=O)C1CC(=O)N(C2CCCC2)C1 (stereo unspecified),12.79
6,COc1c(CNC2CCCOc3ccccc32)c(C)nn1C (stereo unspecified),-45.12
7,O=C(CCc1ccccc1)NCC1CCN(Cc2cccs2)CC1,-10.35
8,O=C(C(c1ccccc1)S(=O)(=O)c1ccccc1)N1CCCCC1 (stereo unspecified),-134.4
9,Cc1noc(C)c1CN1CCC2(CCN(Cc3cccc(F)c3)CC2)C1.O=C(O)C(F)(F)F.O=C(O)C(F)(F)F,66.34
10,Cc1c(C(=O)N2CCCC2c2cnn(C)c2)cnn1-c1ccccc1 (stereo unspecified),-71.93
11,COC(=O)c1c(C(F)(F)F)cnc(OC)c1Cl,-7.4
12,CC(C)c1nc(C2CCCN2Cc2ccon2)no1 (stereo unspecified),-96.31
13,Cc1ccc(NC2CCN(C(=O)c3ccc(C#N)cc3)CC2)nn1,-90.82
14,CO[C@@H]1CCN(Cc2cccc(C)n2)[C@@H]2CN(Cc3ccncc3)C[C@@H]21.O=C(O)C(F)(F)F.O=C(O)C(F)(F)F.O=C(O)C(F)(F)F.O=C(O)C(F)(F)F,30.62
15,COc1cccc(CN(C)Cn2nc(C(C)(C)C)ccc2=O)c1,-38.19
16,NC(=O)C1CN(Cc2c(O)ccc3oc4c(c23)CCCC4)CCO1 (stereo unspecified),-24.38
17,Cc1noc(C)c1CN1CCN(CCN(C)C)c2ncccc2C1.O=C(O)C(F)(F)F.O=C(O)C(F)(F)F.O=C(O)C(F)(F)F,19.65
18,COc1cccc(CNc2nc(C)cc(C)n2)c1OC,-94.43
19,CCC(CO)N(Cc1cccs1)C(=O)CNS(=O)(=O)c1cccs1 (stereo unspecified),-105.8
20,COc1ccc(CNC(C)c2ccc(Cl)c(Cl)c2)c(OC)c1OC (stereo unspecified),65.05
21,Cc1cc(C)n(CCCN(C)C(=O)C2COc3ccccc3C2)n1 (stereo unspecified),-44.86
22,CC(c1ccc(C(F)(F)F)cc1)N1CCN(CCS(C)(=O)=O)CC1 (stereo unspecified),-72.63
23,CCN1CCC(CNC(=O)NCc2cc(-c3ccc(C)cc3)no2)C1 (stereo unspecified),-139.2
24,Cc1cc(C)nc(NC2CCc3nc(C)nn3C2)n1 (stereo unspecified),-11.11

row,Compound,Percent Effect [%]
1,N#CCCN(CCN1CCOCC1)Cc1ccc(F)c(Br)c1,50.69
2,Cn1cccc1C(=O)N1CCc2onc(Cn3cccn3)c2C1,-37.04
3,COc1cc2nc(NCc3scnc3C)nc(N)c2cc1OC,89.32
4,NC(=O)CCNC(=O)NCC1(c2ccccc2Cl)CCC1,-18.8
5,CCn1ccnc1CN1CCCC(CO)(CCCc2ccccc2)C1 (stereo unspecified),5.561
6,Cn1cc(-c2nc(CN3CCc4c(ncn4C4CC4)C3)cs2)cn1,-33.38
7,COc1cnc(N2CC(N3CCOCC3)C2)nc1-c1ccnn1C,75.52
8,COc1cc(C(=O)NS(=O)(=O)c2cc(Cl)sc2Cl)ccc1OC(F)F,-57.9
9,CN(C(=O)Nc1cccnc1)C1CCN(c2ccc(Cl)cc2)CC1,4.443
10,CCCc1ccc(C(=O)N2CCc3c(nc(C)nc3N(C)C)C2)cc1,-63.88
11,CN(Cc1ccco1)[C@@H]1CN(Cc2ccoc2)C[C@@H]2CCCO[C@@H]21,59.2
12,Fc1cccc(N2CCCC3(C2)CN(c2ncccn2)CCO3)c1.O=C(O)C(F)(F)F.O=C(O)C(F)(F)F (stereo unspecified),69.94
13,CC[C@@H](C)[C@@H](N)C(=O)Nc1cccc(-c2cnc(NCCO)nc2)c1,-39.72
14,C[C@]1(O)CN(Cc2cccc(C(=O)O)c2)CC[C@@H]1Oc1cccc(F)c1,-94.06
15,O=C(c1c[nH]nn1)N1CCCC1C1CCCCC1 (stereo unspecified),48.49
16,CC1CCN(CCCNC(=O)c2ccc(N(C)S(C)(=O)=O)cc2Cl)CC1,-35.22
17,CC(NCc1ccc(C(C)(C)C)cc1)c1ccc(S(C)(=O)=O)cc1 (stereo unspecified),-13.51
18,O=C(CO)N1CCC2(CC1)CC(=O)N(Cc1cc(F)cc(F)c1)C2,-76.75
19,COc1ccc(F)cc1C(C)NC(=O)Cn1ccc(=O)n(C)c1=O (stereo unspecified),-164.7
20,Cc1nccn1-c1ccc(C(C)NCCc2ccccn2)cc1 (stereo unspecified),9.885
21,O=C1CC(c2cccnc2)c2c(sc3c2CCCC3)N1 (stereo unspecified),28.11
22,CNS(=O)(=O)c1cccc(C(C)NCc2ccncc2)c1 (stereo unspecified),-55.25
23,O=C(C1CNCCO1)N1CCC(c2cc(N3CCCC3)ncn2)CC1 (stereo unspecified),-72.24
24,CCNc1ncc(CN(CCN(C)C)Cc2ccc(C)s2)cn1,37.82

row,Compound,Percent Effect [%]
1,Cc1cc(C)cc(C(=O)N2CCCN(CC(N)=O)CC2)c1,-30.23
2,COCCC(=O)N(Cc1ccccn1)Cc1ccccc1C,-111.9
3,Cc1cc(OC(F)F)c(C(=O)N2CCC(N(C)C)CC2)s1,-15.44
4,CC(C)Oc1ccc(C(O)CNCc2ccccc2C(F)(F)F)cc1 (stereo unspecified),82.7
5,COc1ccc(CN2CCC3(CC2)CC(c2cccnc2)CO3)cc1.O=C(O)C(F)(F)F.O=C(O)C(F)(F)F (stereo unspecified),-68.03
6,Cc1ccc(S(=O)(=O)N2CCC(S(=O)(=O)c3nncn3C)CC2)cc1C,-38.79
7,CCN(CC)Cc1nnc2sc(-c3cc(C(C)C)[nH]n3)nn12,-70.51
8,O=S1(=O)CCCN(Cc2ccccc2OCC(F)(F)F)CC1,-23.25
9,Cn1ccnc1CN1CCC(F)(F)C2(CCN(c3cccnc3)C2)C1.O=C(O)C(F)(F)F.O=C(O)C(F)(F)F (stereo unspecified),58.45
10,CCC1CN(C(=O)c2ccc(O)c(C)c2)CCN1C(C)C (stereo unspecified),-125.9
11,CC(C(=O)NCc1ccco1)N1CCN(Cc2nccn2C)CC1 (stereo unspecified),-39.34
12,CCN1CCN(C[C@H]2CC[C@@H](Cc3ccc4c(c3)OCO4)O2)CC1,-22.56
13,CCc1ccc2nc(C)cc(C(=O)N[C@@H]3CCCNC3)c2c1,64.11
14,O=C(CCNCc1cccc(O)c1)N1CCc2sccc2C1,50.25
15,Cc1ncc(CN2CCCC(c3cc(C(N)=O)[nH]n3)C2)s1 (stereo unspecified),-114.1
16,Nc1cc(C(=O)NC2CCCN(CCCc3ccccc3)C2)ccn1 (stereo unspecified),-86.42
17,O=C(CCn1ccnn1)N1CCCC(n2cncn2)C1 (stereo unspecified),-95.7
18,Cc1cccc(CNCC2COC3(CCCCC3)O2)c1C (stereo unspecified),-23.41
19,O=C(NCCc1ccncc1)[C@H]1C[C@@H]2CCN(c3nncs3)C[C@H]2O1,-93.92
20,CCNC(=O)[C@@H]1C[C@H](N)CN1c1cc(C(F)(F)F)nc(N2CCCC2)n1,54.16
21,CCOc1cccc(CNc2ccccc2C(F)(F)F)c1O,-100.4
22,CCc1nc(CN2CCCN(C(=O)CCOC(C)C)CC2)cs1,-60.5
23,Clc1ccc(OCCNC2(c3ccc(Br)cc3)CCOCC2)cc1,8.374
24,Cc1nn(C)c(C)c1-c1ccnc(N(C)Cc2nc(C(C)C)no2)n1,65.96
